# Source: PubChem BioAssay AID588492 (Sanford-Burnham Center for Chemical Genomics, 2011)
# Where “and” joins values, the source holds several entries; their conditions need not be identical. Identical values can stand only once. The campaign covered roughly 360,000 compounds. About 2,300 (0.64%) were called active. The sample holds actives, similar compounds and a random draw of the others, so the mix is not that of the screen. Unmarked numbers belong to inactive results.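 How the source made its calls: active means compounds giving at least 50% protection of heart cells from peroxide-induced death in the single-dose screen, raw or plate-pattern-corrected value; inactive means the rest.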
# Experiment: cardioprotection against H2O2-induced cell death, primary screen, uHTS, H9c2 cells, ATPLite luminescence (AID 588492);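 further: 0% = DMSO wells with peroxide and 100% = DMSO wells without peroxide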
# Details: H9c2 cardiomyocytes, H2O2 injury protection, 2 h, at 20 µM, stronger effect = higher value
row,SMILES,protection from H2O2 cell death
1,Cc1cccc(NC(=O)c2nc[nH]c2C(=O)NCC(=O)OCc2ccccc2)c1,86.4% (active)
2,CCc1cc(=O)oc2cc(OCC(=O)N3CCCc4ccccc43)ccc12,22.6%
3,NC(=O)CSC1=Nc2ccccc2C2=NC(CCC(=O)NCc3ccc(F)cc3)C(=O)N12 (stereo not given),2.5%
4,COC(=O)c1ccc(Nc2ncnc3sccc23)cc1,5.6%
5,CC(=O)c1cccc(-c2cnc3c(NC=O)cc(-c4ccc(N5CCN(C)CC5)cc4)cn23)c1,0.9%
6,O=C(Cn1[nH]c(=O)c2ccccc2c1=O)Nc1cccc(-c2nnc3n2CCCCC3)c1,23.4%
7,C[C@H]1Cn2cnc(C(=O)N[C@@H](Cc3c[nH]c4ccccc34)C(=O)OC(C)(C)C)c2C(=O)N1,99.5% (active)
8,CC(C)(C)OC(=O)C[C@@H]1C/C=C\C[C@@H](CC(=O)N[C@H](CO)Cc2ccccc2)C(=O)NCCOC1=O,12.4%
9,Cc1cc(C)c(-c2csc(NC(=O)CCCc3nc4ccccc4c(=O)[nH]3)n2)c(C)c1,-4.2%
10,COc1cc(C(C)=O)ccc1OC(C)C(=O)Nc1ccc(S(=O)(=O)N2CCCC2)cc1 (stereo not given),4.6%
11,COc1cccc(Cn2cnc3c([N+](=O)[O-])c(C)c(C)cc32)c1,1.8%
12,COc1ccccc1OCCn1c(SCC(N)=O)nc2ccccc21,3.9%
13,COc1ccc(-c2cc(C(=O)N(C)Cc3ccc(OC)c(OC)c3OC)c3ccccc3n2)cc1OC,67.1% (active)
14,Oc1c(Cl)cc(Cl)cc1/C=N/c1ncn[nH]1,26.3%
15,O=C1OCCC1=COCCCCOC=C1CCOC1=O,3%
16,Cc1ccc(NC(=O)C2CC2c2ccccc2)cc1 (stereo not given),-6.9%
17,Cn1c(SCC(=O)N/N=C/c2ccc(O)c(O)c2)nc2ccccc21,70.9% (active)
18,O=S(=O)(Nc1ccc2ccccc2c1)N1CCCCC1,-4%
19,COc1ccc(CN2CCC(c3nc4ccc(Cl)cc4[nH]3)CC2)cc1,-3.8%
20,CN(C(=O)c1ccccn1)c1nnc(-c2ccccn2)s1,-5.5%
21,COc1ccc(CNC(=O)/C(C#N)=C/c2cccc(OC)c2OC)cc1,1.5%
22,C[C@@H]1CC[C@]2(O[C@@H](CCO)C[C@H](O)[C@H]2O)O1,-5.8%
23,COC(=O)[C@H]1[C@H]2C[C@H]3c4[nH]c5ccccc5c4CCN3C[C@@H]2CC[C@@H]1O,-2.1% and 1%

row,SMILES,protection from H2O2 cell death
1,CC(=O)c1cccc(-c2cnc3c(NC=O)cc(-c4ccccc4Oc4ccccc4)cn23)c1,-13.2%
2,CC1=C/C(=N\S(=O)(=O)c2ccccc2)C(C(C)C)=CC1=O,63.7% (active)
3,O=C(NCCN1C(=O)C2C3C=CC(C3)C2C1=O)Nc1ccccn1 (stereo not given),-2.9%
4,COc1ccc(-n2c(SCC(=O)OC(C)C)nnc2-c2ccccn2)cc1,4%
5,COc1ccc(/C=C2/S/C(=N/N=C3\CC4CCC3(C)C4(C)C)NC2=O)cc1 (stereo not given),-7.9%
6,Cc1c(Cl)c([N+](=O)[O-])nn1CCCC(=O)NC(C)c1ccccc1 (stereo not given),5.3%
7,CCCCC(=O)NC(c1ccc(OC)c(OC)c1)c1ccc2cccnc2c1O (stereo not given),36.9%
8,COCCNC(=O)/C(C#N)=C/c1cccc(OCc2ccccc2)c1,32.1%
9,O=C(N/N=C/c1cc(Cl)cc([N+](=O)[O-])c1O)C(O)(c1ccccc1)c1ccccc1,56.6% (active)
10,CCOC(=O)c1sc(NC(=O)C2CSC3(C)CCC(=O)N23)nc1C (stereo not given),4%
11,Cc1ccccc1NC(=O)CSC1=NCCN1,-2%
12,Cc1ccc(C(=O)N/C(=C/c2ccc(-c3cccc([N+](=O)[O-])c3)o2)C(=O)NCCCN(C)C)cc1,-22.6%
13,Cc1occc1C(=O)N/N=C/c1ccc(-c2cccc([N+](=O)[O-])c2)o1,16.2%
14,COc1ccc(-c2cc(NC=O)c3ncc(-c4ccccc4)n3c2)cc1OC,74.5% (active)
15,CCC(=O)Nc1ccccc1C(=O)N1CCN(Cc2ccccc2)CC1,5.1%
16,C[C@H](O)[C@@H]1C(=O)N2CCc3c([nH]c4ccccc34)[C@@H]2C[C@@H]1N(C)C(=O)Nc1ccc(F)cc1,-2.1%
17,CCCCN(CCCC)CCC(O)c1cc2c(Cl)cc(Cl)cc2c2cc(C(F)(F)F)ccc12 (stereo not given),-33.9%
18,COc1ccc(CC(=O)NCC(=O)N/N=C/c2cc(Br)ccc2OC)cc1,52.8% (active)
19,Cc1cc(C(=O)OCC(=O)NCc2ccco2)c(C)n1-c1ccccc1,-1.9%
20,CC(Oc1ccc(Cl)cc1)C(=O)OCC(=O)Nc1ncc(Cl)cc1Cl (stereo not given),7.1%
21,O=C(CSCc1ccccc1Cl)NNC(=O)c1ccccc1,1.3%
22,Cc1cc(C(=O)N/N=C/c2cc([N+](=O)[O-])cc(C)c2O)n[nH]1,58.2% (active)
23,COC(=O)c1cc(CNC(=O)CC(C)c2ccccc2)ccc1OC (stereo not given),9.7%

row,SMILES,protection from H2O2 cell death
1,Cc1ccccc1N(C(=O)CNC(=O)c1cccs1)C(C(=O)NC1CCCC1)c1ccncc1 (stereo not given),1.9%
2,CCCn1c(SCC(=O)Nc2ccc(C)c(S(=O)(=O)N3CCOCC3)c2)n[nH]c1=O,6.6%
3,CCn1c(C(O)c2cc(OC)ccc2OC)nc2ccccc21 (stereo not given),-3.6%
4,O=C(CSc1cccc2cccnc12)N/N=C/c1cccnc1,-2.6%
5,COc1ccccc1Nc1ncnc2c1oc1ccccc12,7.1%
6,O=C(Nc1ccccc1)c1cc2ccccc2[nH]1,3.8%
7,CCCn1c(N)c(C(=O)CSc2nnc(-c3cccnc3)n2-c2ccc(C)cc2C)c(=O)[nH]c1=O,22.9%
8,CN(C)c1nc(NN)nc(Nc2ccc(F)cc2)n1,-2.7%
9,CC(C)C(=O)N1CCN(c2nc(-c3ccccc3)c3c(c2C#N)CC(C)(C)OC3)CC1,15.1%
10,Nc1nc2cc(Cl)ccc2n1N,1.6%
11,COC(=O)CN(c1cccc(C(C)=O)c1)S(C)(=O)=O,-1%
12,O=C(CSC1=Nc2ccccc2C2=NC(c3ccccc3)C(=O)N12)NCC1CCCO1 (stereo not given),29.7%
13,COc1ccccc1C(=O)C(O)c1ccccc1OC (stereo not given),1.8%
14,CCN(CC)c1ccc(C(=O)NNC(=O)CCc2nc3ccccc3c(=O)[nH]2)cc1,56.2% (active)
15,Cc1c(C(=O)Nc2ccccc2Cl)oc2ccc(S(=O)(=O)N3CCC4(CC3)OCCO4)cc12,0.9%
16,Cc1ccc(N/C(N)=N/c2nc(C(F)(F)F)cc(C(F)(F)F)n2)cc1,-14.8%
17,O=C(c1ccc(O)cc1)c1ccc(C(=O)O)c(C(=O)O)c1,5.7%
18,O=C(NCC(=O)N(Cc1cccs1)C(C(=O)NC1CCCCC1)c1ccco1)c1cccs1 (stereo not given),68.2% (active)
19,O=C(OCCOCn1cc(Br)c(=O)[nH]c1=O)c1ccccc1,7.1%
20,COc1ccc(CCn2c(=N)c(C(=O)NCC3CCCO3)cc3c(=O)n4cccc(C)c4nc32)cc1OC (stereo not given),59.6% (active)
21,Cc1ccc(CNS(=O)(=O)c2ccc3c(c2)N(C)CCO3)cc1,-9.1%
22,CCOc1cccc(-c2nnc(SCC(=O)NC3CC3)n2C)c1,-1.8%
23,COc1ccc(CC(=O)N/N=C(\C)c2ccccn2)cc1,89.5% (active)

row,SMILES,protection from H2O2 cell death
1,O=C1CCC/C=C/C[C@@H](CC(=O)N(CCO)Cc2ccccc2)C(=O)NC[C@H](c2ccccc2)O1,0.5%
2,O=C(COC(=O)c1ccc(S(=O)(=O)N2CCCCCC2)cc1)Nc1ccccc1C(F)(F)F,2.5%
3,O=C(N/N=C/c1cc([N+](=O)[O-])ccc1O)/C(=C\c1cccs1)NC(=O)c1ccccc1,54.9% (active)
4,CCN(CC)C(=O)Cn1cc(S(=O)(=O)CC(=O)NCc2ccc3c(c2)OCO3)c2ccccc21,2.8%
5,CCSc1nnc(SCC(=O)NNC(=O)c2ccccc2F)s1,-2.9%
6,Cc1nn(-c2ccccc2)c(C)c1/C=N/NC(=O)CSc1nc2ccccc2c(=O)n1-c1ccccc1,22.5%
7,COc1ccc(NC(=O)CN(C)C(=O)CC2CCCCC2)cc1,0.1%
8,O=S(=O)(Nc1ccccn1)c1cccc(S(=O)(=O)c2ccc(Cl)cc2)c1,-4.1%
9,NC(=O)c1ccccc1N=Cc1ccc2ccccc2c1,0.6%
10,CCc1nc(Nc2ccc3nccnc3c2)c2oc3ccccc3c2n1,53.3% (active)
11,CCCCn1nc(C(=O)OCC(=O)Nc2sccc2C(N)=O)c2ccccc2c1=O,29.8%
12,COc1ccc2c(c1)c(=Cc1ccc(N(C)C)cc1)c1cc(-c3ccccc3)[n+](C)n12,-20%
13,CCOC(=O)Nc1ccc(S(=O)(=O)N(C)C(C)C)cc1,3.1%
14,O=C(CN1C(=O)C2C3C=CC(C3)C2C1=O)Nc1nc(-c2ccccn2)cs1 (stereo not given),51.3% (active)
15,CCCc1c(C)nc2scc(-c3ccc(Cl)cc3)n2c1=O,-0.2%
16,Cc1ccc(NC(=O)Cn2cccc2C2=NC(c3ccccc3)CO2)c(C)c1 (stereo not given),-6.9%
17,Oc1ccc(Br)cc1C=Nc1ccc2[nH]ncc2c1,63.8% (active)
18,CCOCCCNC(=O)C(NC(=O)c1ccc(=O)[nH]c1)c1ccc(Cl)cc1 (stereo not given),-7.9%
19,COc1ccccc1N(C)S(=O)(=O)c1ccc(Cl)c(C(=O)Nc2ccncc2)c1,-8.6%
20,OCC1(Cc2ccccc2C(F)(F)F)CCN(Cc2cccc3cnccc23)CC1,-2.8%
21,COC(=O)[C@@H]1CCCN1C(=O)c1cc(COc2cccc3cccnc23)on1,11.6%
